In publication PMC8159961, “Exploring protein hotspots by optimized fragment pharmacophores” (Nature Communications, 2021) one finds SETD2 data, which are given here for 40 compounds.

Values without a mark were called inactive. The rule behind the calls is not given here.

Chain of histone methyltransferase SET domain containing 2 (SETD2) (Q9BYW2 whole entry, looked up, the tested form may be a part): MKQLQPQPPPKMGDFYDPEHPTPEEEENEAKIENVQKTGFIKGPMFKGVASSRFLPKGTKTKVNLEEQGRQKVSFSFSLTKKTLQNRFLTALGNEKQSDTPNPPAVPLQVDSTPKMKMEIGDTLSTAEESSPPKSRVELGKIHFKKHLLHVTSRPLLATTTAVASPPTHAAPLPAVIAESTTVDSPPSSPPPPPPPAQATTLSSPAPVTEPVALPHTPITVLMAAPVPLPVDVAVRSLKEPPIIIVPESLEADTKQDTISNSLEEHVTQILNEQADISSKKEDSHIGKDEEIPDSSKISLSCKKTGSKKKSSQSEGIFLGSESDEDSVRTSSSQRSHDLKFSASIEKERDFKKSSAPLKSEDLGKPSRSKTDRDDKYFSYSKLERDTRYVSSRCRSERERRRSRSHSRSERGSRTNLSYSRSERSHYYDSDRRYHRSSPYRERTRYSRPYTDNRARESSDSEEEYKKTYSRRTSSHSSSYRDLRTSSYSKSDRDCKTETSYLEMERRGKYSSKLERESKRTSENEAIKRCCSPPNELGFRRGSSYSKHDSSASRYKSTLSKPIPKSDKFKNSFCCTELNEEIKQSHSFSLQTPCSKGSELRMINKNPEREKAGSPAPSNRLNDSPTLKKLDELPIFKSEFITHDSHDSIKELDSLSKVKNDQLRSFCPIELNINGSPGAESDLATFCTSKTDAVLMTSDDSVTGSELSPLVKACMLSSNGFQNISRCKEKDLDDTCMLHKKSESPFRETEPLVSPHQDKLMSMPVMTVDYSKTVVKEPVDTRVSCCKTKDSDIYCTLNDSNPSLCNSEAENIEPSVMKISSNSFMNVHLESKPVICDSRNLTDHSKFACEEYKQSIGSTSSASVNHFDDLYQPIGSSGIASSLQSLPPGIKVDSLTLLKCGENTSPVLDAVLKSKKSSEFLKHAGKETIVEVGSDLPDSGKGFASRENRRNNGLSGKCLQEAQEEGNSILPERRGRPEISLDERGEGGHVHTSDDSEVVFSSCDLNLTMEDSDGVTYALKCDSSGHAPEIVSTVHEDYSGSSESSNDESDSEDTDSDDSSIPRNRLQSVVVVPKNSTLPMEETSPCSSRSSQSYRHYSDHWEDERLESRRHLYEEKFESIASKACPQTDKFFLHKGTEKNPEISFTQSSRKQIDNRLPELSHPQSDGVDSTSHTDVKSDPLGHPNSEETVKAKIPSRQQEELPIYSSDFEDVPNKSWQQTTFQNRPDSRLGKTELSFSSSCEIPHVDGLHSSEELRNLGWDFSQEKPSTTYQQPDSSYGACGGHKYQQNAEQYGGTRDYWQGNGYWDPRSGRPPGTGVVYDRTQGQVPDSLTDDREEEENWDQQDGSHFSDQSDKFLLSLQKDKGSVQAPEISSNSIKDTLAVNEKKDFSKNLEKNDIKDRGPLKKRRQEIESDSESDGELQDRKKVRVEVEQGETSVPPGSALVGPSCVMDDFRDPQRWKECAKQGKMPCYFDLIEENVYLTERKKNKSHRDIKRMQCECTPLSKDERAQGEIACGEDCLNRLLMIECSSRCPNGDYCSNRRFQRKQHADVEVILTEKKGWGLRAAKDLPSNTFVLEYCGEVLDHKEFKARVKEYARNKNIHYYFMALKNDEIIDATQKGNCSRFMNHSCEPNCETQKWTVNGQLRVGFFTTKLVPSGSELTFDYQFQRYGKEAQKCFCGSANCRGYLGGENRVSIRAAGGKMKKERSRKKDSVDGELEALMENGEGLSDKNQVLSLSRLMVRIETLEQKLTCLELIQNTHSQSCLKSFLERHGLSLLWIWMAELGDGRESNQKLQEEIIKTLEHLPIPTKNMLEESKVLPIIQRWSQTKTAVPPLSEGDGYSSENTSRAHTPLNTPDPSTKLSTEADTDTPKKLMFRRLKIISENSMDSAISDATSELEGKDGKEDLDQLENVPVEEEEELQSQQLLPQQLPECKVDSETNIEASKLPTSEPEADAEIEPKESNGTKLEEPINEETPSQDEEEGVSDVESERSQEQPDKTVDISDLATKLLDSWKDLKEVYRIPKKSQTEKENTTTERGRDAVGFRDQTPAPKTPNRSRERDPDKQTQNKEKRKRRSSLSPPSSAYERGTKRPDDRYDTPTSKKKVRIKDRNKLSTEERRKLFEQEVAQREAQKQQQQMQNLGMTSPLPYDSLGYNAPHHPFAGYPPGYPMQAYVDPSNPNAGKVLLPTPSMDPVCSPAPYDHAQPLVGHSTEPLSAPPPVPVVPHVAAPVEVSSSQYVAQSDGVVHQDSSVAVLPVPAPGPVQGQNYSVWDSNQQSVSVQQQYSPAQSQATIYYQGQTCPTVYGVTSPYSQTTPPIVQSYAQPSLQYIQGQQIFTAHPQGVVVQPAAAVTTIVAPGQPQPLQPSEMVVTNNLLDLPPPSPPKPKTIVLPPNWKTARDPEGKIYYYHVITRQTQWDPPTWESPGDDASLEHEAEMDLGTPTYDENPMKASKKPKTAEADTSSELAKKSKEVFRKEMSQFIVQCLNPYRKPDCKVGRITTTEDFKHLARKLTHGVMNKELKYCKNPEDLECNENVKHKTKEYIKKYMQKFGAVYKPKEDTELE

The assay has as its target histone methyltransferase SET domain containing 2 (SETD2) (Homo sapiens, UniProt Q9BYW2). In words: primary screen, binary call; higher = more effect of the substance. The protocol:
The Chemiluminescence assay evaluates SETD2 specific tri -methylation activity towards histone H3K36. The kit consist s of recombinant SETD2, S-adenosylmethionine and a specific H3K36me3 antibody and was performed according to the manufacturer’s protocol (Catalo g- No. 52060, https://bpsbioscience.com/setd2 -chemiluminescent-assay-kit-52060). Values were blank corrected and normalized . Enzymatic activities were calculated relative to the positive control of the kit (full enzymatic activity) and to the known SET doma in inhibitor Sinefungin28 used as negative control (complete enzymatic activity inhibition). Compounds used were diluted in DMSO.
On to `Cc1cc(-c2ccccc2)n[nH]1`, for which the SETD2 was 0.

As for `O=C(O)CC1CCC(=O)N1` (stereo not shown), the SETD2 is 0.

For the compound `O=C1CNCCN1c1ccccc1`, the SETD2 was 0.

Regarding `CC(=O)c1sc(-c2ccc(O)cc2)nc1C`, the SETD2 is 0.

Consider `Cc1ccc(-c2ccc(O)cc2)cc1`, for which the SETD2 is 0.

Consider `O=C1CCN(c2ccncc2)CC1`, for which the SETD2 was 0.

Regarding `Cc1ccc(CCNc2ccccc2)cn1`, the SETD2 was 0.

Take `O=C(O)C1CCN(c2ncccn2)CC1`: the SETD2 is 0.

On to `CCN(CC)c1cccc(C)c1`, for which the SETD2 was 0.

With `Cc1cc(N)no1`, the SETD2 is 0.

Consider `CCc1ccc(NC2=NCCCS2)cc1`, for which the SETD2 was 0.

For `Cn1c(CO)nc2ccccc21`, the SETD2 is 0.

On to `N#CC1CCS(=O)(=O)C1` (stereo not shown), for which the SETD2 is 0.

In the case of `CC(=O)c1ccc2c(c1)CNCC2`, the SETD2 was 0.

Regarding `O=C1CCCc2occc21`, the SETD2 was 0.

On to `O=C(O)C1CCCN(C(=O)N2CCCC2)C1` (stereo not shown), for which the SETD2 was 0.

For `COc1cccc(NC2=NCCCCC2)c1`, the SETD2 was 0.

As for `O=C1CC(CSc2ccc(Cl)cc2)=NN1`, the SETD2 was 0.

Regarding `Brc1ccc(-c2ccon2)cc1`, the SETD2 is 0.

Turning to `Fc1ccc2c(C3CCNCC3)c[nH]c2c1`, the SETD2 was 0.

With `Cc1nc(-c2ccccc2)cs1`, the SETD2 was 0.

In the case of `c1ccc2c(N3CCNCC3)ccnc2c1`, the SETD2 was 0.

For `Clc1ccc2nnnn2n1`, the SETD2 is 0.

`O=c1[nH]c2c(s1)CCC2`: the SETD2 is 0.

Take `Cc1cc(C)c2c(=O)[nH]n(C)c2n1`: the SETD2 was 0.

`Cc1ccc(C)n1Cc1ccccc1Cl`: the SETD2 is 0.

With `O=C1NC(=O)/C(=C\c2cccs2)N1`, the SETD2 was 1 (active).

`O=C(c1ccccc1F)N1CCNCC1`: the SETD2 was 0.

Take `Cn1c(N)nc2ccccc21`: the SETD2 was 1 (active).

`CC1C(=O)NC(=O)N1c1ccc(Cl)cc1` (stereo not shown): the SETD2 is 0.

Take `Nc1ccc(-c2ccccc2)cc1C(=O)O`: the SETD2 is 0.

Take `Cc1cnc(C(F)(F)F)cn1`: the SETD2 is 0.

On to `CC(CN)N1CCc2sccc2C1` (stereo not shown), for which the SETD2 was 0.

Take `O=c1ccc2c([nH]1)CCCC2`: the SETD2 is 0.

For `CCc1nccn1CC(=O)O`, the SETD2 is 0.

Take `N#CCCN1CCc2ccccc21`: the SETD2 was 0.

Regarding `COc1ccc(C2=CCNCC2)cc1`, the SETD2 was 0.

In the case of `Nc1nnc(-c2cccs2)[nH]1`, the SETD2 is 0.

As for `O=C1CSC(Nc2ccc(F)cc2)=N1`, the SETD2 is 0.

Turning to `Oc1ccc(-n2cncn2)cc1`, the SETD2 is 0.
